Values joined by “and” are separate entries in the source; they are usually repeats but may differ in a detail not shown here. Equal entries are not always repeated. Results filed as inconclusive are left out. Where a call stands in place of a potency, no number is given. Active and inactive are the calls of the source. Calls follow the shape of the full dose curve.
Assay: qHTS assay for small molecule agonists of the p53 signaling pathway - cell viability (AID 651633); also: nearly all actives have a fitted effect of over 30% in size
Details: p53RE-bla HCT-116 viability, ATP luminescence, 16 h; series mostly up to 83.3 µM
From the text: National Center for Advancing Translational Sciences [NCATS]
NIH Chemical Genomics Center [NCGC]
U.S. Environmental Protection Agency [EPA]
National Institutes of Environmental Health Sciences [NIEHS]
National Toxicology Program [NTP]
U.S. Food and Drug Administration [FDA]
p53, a tumor suppressor protein, is activated following cellular insult, including DNA damage and other cellular stresses. The activation of p53 regulates cell fate by inducing DNA repair, cell cycle arrest, apoptosis, or cellular senescence. The activation of p53, therefore, is a good indicator of DNA damage and other cellular stresses. […] The activation of the reporter gene under culture conditions can be detected by fluorescence intensity. This cell line was used to screen the Tox21 compound library in a 1536-well plate format and to identify agonists that activate the p53 signaling pathway.
Tox21 Assay Protocol Summary:
The p53RE-bla cells were dispensed at 4,000 cells/5 ul/well in 1536-well black wall/clear bottom plates using a Multidrop dispenser. After the assay plates were incubated at a 37 C/5% CO2 incubator for 5 hours, 23 nL of compounds dissolved in DMSO, positive controls or DMSO only was transferred to the assay plate by a pin tool. The plates were incubated at 37 C for 16 hours. After 1 uL of LiveBLAzerTM B/G FRET substrate was added using a Flying Reagent Dispenser, the plates were incubated at room temperature for 2 hours, and fluorescence intensity was measured by an Envision plate reader.
For cell viability readout that measures cytotoxicity, 4 ul/well of CellTiter-Glo reagent was added into the assay plates using a Flying Reagent Dispenser. After 30 min incubation at room temperature, the luminescence intensity in the plates was measured using a ViewLux plate reader.
In the case of BrCC(Br)C1CCC(Br)C(Br)C1 (stereo not given), the Potency is reported as “inactive”.
With O=S(=O)(Cl)c1ccccc1 the Potency was “inactive”.
With C(=NC1CCCCC1)=NC1CCCCC1 the Potency was 30.8 µM (active) and 17.2 µM (active).
In the case of CO[C@@H]1[C@H](OC(=O)NC(=O)CCl)CC[C@]2(CO2)[C@H]1[C@@]1(C)O[C@@H]1CC=C(C)C, the Potency is reported as “inactive”.
In the case of BrCCCCBr, the Potency is reported as “inactive”.
In the case of Nc1nc(N)nc(N)n1, the Potency is reported as “inactive”.
For O=C(Nc1ccccc1)Nc1ccnc(Cl)c1, the Potency was “inactive”.
For CC(O)(CS(=O)(=O)c1ccc(F)cc1)C(=O)Nc1ccc(C#N)c(C(F)(F)F)c1 (stereo not given), the Potency was “inactive”.
With C=CC(=O)OC(C)(C)C the Potency was “inactive”.
In the case of O=C(O)CC(Cl)C(=O)O (stereo not given), the Potency is reported as “inactive”.
In the case of COP(=S)(OC)Oc1cc(Cl)c(I)cc1Cl, the Potency is reported as “inactive”.
In the case of COc1ccc(-c2ccccc2)cc1NNC(=O)OC(C)C, the Potency is reported as “inactive”.
With COC(=O)C(C)N(C(=O)Cc1ccccc1)c1c(C)cccc1C (stereo not given) the Potency was “inactive”.
With CC(=O)CCC(C)=O the Potency was “inactive”.
In the case of C=C(C#N)CCC#N, the Potency is reported as “inactive”.
In the case of O=C(NC(=O)c1c(F)cccc1F)Nc1cc(Cl)c(Oc2ncc(C(F)(F)F)cc2Cl)c(Cl)c1, the Potency is reported as 7.37 µM (active).
For CC(=O)c1cc2c(cc1C)C(C)(C)C(C)CC2(C)C (stereo not given), the Potency was 61.1 µM (active).
With C=CC(=O)OC the Potency was “inactive”.
With O=C(O)COc1ccc(Cl)cc1 the Potency was “inactive”.
For Clc1cc(Cl)c(Cl)c(Cl)c1, the Potency was “inactive”.
For O=C1C(=O)c2cccc3cccc1c23, the Potency was “inactive”.
In the case of COC(=O)c1cncn1C(C)c1ccccc1 (stereo not given), the Potency is reported as “inactive”.
In the case of COc1cc(Cl)c(OC)cc1Cl, the Potency is reported as “inactive”.
With CCCCNP(N)(N)=S the Potency was “inactive”.
In the case of CC(=O)C(C)(C)C, the Potency is reported as “inactive”.
In the case of O=C(NCc1cccnc1)Nc1ccc([N+](=O)[O-])cc1, the Potency is reported as “inactive”.
In the case of CC(C)=CCOc1c2occc2cc2ccc(=O)oc12, the Potency is reported as “inactive”.
In the case of N#CCC#N, the Potency is reported as “inactive”.
In the case of CCC(C)(NC(=O)c1cc(Cl)c(C)c(Cl)c1)C(=O)CCl (stereo not given), the Potency is reported as 61.5 µM (active).
For CC(Cl)C(C)Cl (stereo not given), the Potency was “inactive”.
For NCCCNCCCN, the Potency was “inactive”.
In the case of CC(=O)[C@H]1CC[C@H]2[C@@H]3CC[C@H]4C[C@](C)(O)CC[C@]4(C)[C@H]3CC[C@]12C, the Potency is reported as “inactive”.
With Cl/C=C\Cl the Potency was “inactive”.
With CS/C(C)=N/OC(=O)N(C)SN(C)C(=O)O/N=C(\C)SC the Potency was “inactive”.
In the case of CCCCCCCCOC(=O)c1ccc(C(=O)OCCCCCCCC)c(C(=O)OCCCCCCCC)c1, the Potency is reported as “inactive”.
In the case of CC(=O)NC1CCSC1=O (stereo not given), the Potency is reported as “inactive”.
In the case of C=CC(=O)OCCCCO, the Potency is reported as “inactive”.
With NNC(=O)c1cccnc1 the Potency was “inactive”.
For C=COC(C)=O, the Potency was “inactive”.
With O=C(OC1CCCCC1)c1ccccc1C(=O)OC1CCCCC1 the Potency was “inactive”.

Source: PubChem BioAssay (Tox21)
Potency is read from the fitted curve at half-maximal effect.
